Reference: PubChem BioAssay AID2561 (National Center for Advancing Translational Sciences (NCATS), 2010)
Results filed as inconclusive are left out. Values without a mark were called inactive. Active and inactive are the calls of the source. Calls come from the whole dose curve; as a rule, active = well fitted inhibition curve with a large enough effect; inconclusive = small, poorly fitted or top-dose-only effect, or effect the other way; inactive = flat fitted curve, though single readings scatter.
Potency is the fitted concentration of half-maximal effect.
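Throughout, for activity change, negative = inhibition: plate controls were uninhibited enzyme for no effect and no enzyme wells for full effect.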

These compounds were tested against Pyruvate kinase (Leishmania mexicana) (UniProt Q27686) (assay: Confirmation Assay for Inhibitors of Leishmania Mexicana Pyruvate Kinase (LmPK): for Probe SAR). Conditions: purified LmPK, ATP generation, Kinase-Glo luminescence; series mostly up to 57.5 µM; activity change, negative = inhibition: at the top concentration.
Sequence of Pyruvate kinase (Leishmania mexicana) (Q27686 whole entry, looked up): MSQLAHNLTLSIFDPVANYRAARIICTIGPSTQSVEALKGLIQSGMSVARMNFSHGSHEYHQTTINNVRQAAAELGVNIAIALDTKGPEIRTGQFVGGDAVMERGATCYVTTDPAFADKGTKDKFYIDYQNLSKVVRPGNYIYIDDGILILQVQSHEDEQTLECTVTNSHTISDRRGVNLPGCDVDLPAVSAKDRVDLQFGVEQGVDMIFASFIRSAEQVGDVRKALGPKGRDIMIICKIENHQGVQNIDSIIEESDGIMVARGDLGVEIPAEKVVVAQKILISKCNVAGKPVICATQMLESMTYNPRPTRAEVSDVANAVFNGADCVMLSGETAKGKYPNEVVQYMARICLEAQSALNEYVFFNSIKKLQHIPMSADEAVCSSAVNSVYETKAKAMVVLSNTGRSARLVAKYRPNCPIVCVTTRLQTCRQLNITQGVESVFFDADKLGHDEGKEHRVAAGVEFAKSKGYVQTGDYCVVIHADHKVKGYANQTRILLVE
Source text: NIH Chemical Genomics Center [NCGC] Malcolm Walkinshaw, Hugh Morgan, Linda Gilmore University of Edinburgh, UK MLPCN Grant: 1 R03 MH085697-01 NCGC Assay Overview: Pyruvate kinase (L. Mexicana) (LmPK) enzyme was supplied as a highly purified (>95% pure) sulphate-free preparation from University of Edinburgh, UK and assayed for its ability to generate ATP from ADP using phosphoenolpyruvate (PEP) as a substrate. ATP generation was detected in a coupled reaction by luciferase-mediated luminescence, an ATP-dependent process. Pyruvate kinase substrates, PEP and ADP, were present in the assay at Km and approximately 10-fold below Km respectively. The enzyme was assayed at an intermediate level of activity to screen for both inhibitors and activators.
NCGC Assay Protocol Summary: Three uL of enzyme mix (kept on ice) in assay buffer (50 mM Imidazole pH7.2, 50 mM KCl, 7 mM MgCl2, 0.01% Tween 20, 0.05% BSA) containing PEP (0.5 mM final concentration) and LmPK (0.1 nM final concentration) was dispensed into white solid bottom 1,536 well microtiter plates. 23 nL of compound were delivered by a pin tool and 1 uL of ADP mix in assay buffer (r.t; 0.1 mM final ADP concentration) was added. Plates were incubated at room temperature for 1 hour. Two uL of detection mix (Kinase-Glo, Promega; at 4 degree Celsius protected from light) was added and luminescence read by a ViewLux (Perkin Elmer) at 1 second exposure/plate. Data were normalized to the uninhibited and AC100 inhibition (no enzyme). To monitor activation, the first column contained a five-fold concentration of LmPK (0.5 nM).
With O=S1(=O)N=C(Oc2cccc(C(F)(F)F)c2)c2ccccc21 the Potency was 4.61 µM (active).
For Cc1ccc(NS(=O)(=O)c2ccc3c(ccn3C)c2)cc1C, the “activity change, negative = inhibition” value was -11%.
With COc1ccc(NS(=O)(=O)c2ccccc2)cc1NS(=O)(=O)c1ccccc1 the “activity change, negative = inhibition” value was 31.7%.
For Cc1ccc(N2C(=O)c3ccccc3C2=O)c(C)c1, the “activity change, negative = inhibition” value was 8.62%.
For Cc1ccccc1Nc1c(-c2ccc(Cl)s2)nc2ccccn12, the “activity change, negative = inhibition” value was 11.9%.
For COc1ccc(NS(=O)(=O)c2ccccc2C(=O)O)cc1, the “activity change, negative = inhibition” value was 8.54%.
In the case of Nc1ccc2c(c1)C(=O)NS2(=O)=O, the “activity change, negative = inhibition” value is reported as 2.28%.
Cc1ccc(NS(=O)(=O)c2ccc3c(c2)CCCC(=O)N3)cc1C was tested, and the “activity change, negative = inhibition” value was 13.9%.
O=S(=O)(Nc1ccc(O)c(NS(=O)(=O)c2ccccc2)c1)c1ccccc1 was tested, and the “activity change, negative = inhibition” value was 14.9%.
O=S(=O)(c1ccc2c(c1)OCCO2)N1CCN(S(=O)(=O)c2c(F)cccc2F)CC1 was tested, and the Potency was “inactive”.
For O=C1CCc2cc(S(=O)(=O)Nc3ccc4c(c3)OCCO4)ccc2N1, the “activity change, negative = inhibition” value was 14.1%.
In the case of Cn1c2cc(S(C)=O)sc2c2cnn(Cc3cccc(N)c3)c(=O)c21 (stereo not given), the “activity change, negative = inhibition” value is reported as 4.83%.
In the case of Cc1ccc2nc(-c3ccc(C)o3)c(Nc3ccc(F)cc3)n2c1, the “activity change, negative = inhibition” value is reported as -21.2%.
O=S1(=O)N=C(Oc2ccccc2)c2ccccc21 was tested, and the Potency was 8.01 µM (active).
For O=C1CCc2cc(S(=O)(=O)Nc3ccncc3)ccc2N1, the “activity change, negative = inhibition” value was -1.99%.
For Cc1ccc(Nc2c(-c3ccsc3)nc3cccc(C)n23)cc1, the “activity change, negative = inhibition” value was 10.1%.
With Cc1ccc2nc(-c3ccc(C)o3)c(Nc3ccccc3)n2c1 the “activity change, negative = inhibition” value was -1.71%.
With O=C(O)c1ccccc1OC1=NS(=O)(=O)c2ccccc21 the Potency was 1.63 µM (active).
Cc1ccn2c(NC3CCCCC3)c(-c3ccc(C)o3)nc2c1 was tested, and the “activity change, negative = inhibition” value was 0%.
With O=C1c2ccccc2C(=O)N1Cc1ccncc1 the “activity change, negative = inhibition” value was -15.4%.
In the case of Cc1ccc(NS(=O)(=O)c2ccc3[nH]c(=O)[nH]c3c2)cc1C, the “activity change, negative = inhibition” value is reported as 0.937%.
Cc1cccc(NS(=O)(=O)c2ccc3c(c2)CCC(=O)N3)c1 was tested, and the “activity change, negative = inhibition” value was -10.1%.
For COC(=O)c1ccc2c(c1)S(=O)(=O)NC2=O, the “activity change, negative = inhibition” value was -0.49%.
In the case of COc1cccc(N2C(=O)c3ccccc3C2=O)c1, the “activity change, negative = inhibition” value is reported as 8.16%.
In the case of COc1ccccc1OC1=NS(=O)(=O)c2ccccc21, the Potency is reported as 4.31 µM (active).
With Cc1cc(C)n2c(Nc3ccccc3)c(-c3ccc(C)o3)nc2n1 the “activity change, negative = inhibition” value was 1.14%.
For COc1ccc(OC2=NS(=O)(=O)c3ccccc32)cc1, the Potency was 4.31 µM (active).
With O=C1CCc2cc(S(=O)(=O)Nc3cccc(F)c3)ccc2N1 the “activity change, negative = inhibition” value was 10.2%.
With Cc1ccc(NS(=O)(=O)c2cc3c(cc2C)NC(=O)CO3)cc1C the “activity change, negative = inhibition” value was 15.9%.
For Cc1ccc(Nc2c(-c3ccc(C)s3)nc3cccc(C)n23)cc1, the “activity change, negative = inhibition” value was -1.87%.
With Cc1ccc(C)c(SC2=NS(=O)(=O)c3cc(C(=O)NCc4ccccc4)ccc32)c1 the Potency was 5.8 µM (active).
In the case of COc1cccc(Cn2ncc3c4sc(S(C)=O)cc4n(C)c3c2=O)c1 (stereo not given), the Potency is reported as “inactive”.
O=S1(=O)N=C(Sc2ccc3c(c2)OCCO3)c2ccccc21 was tested, and the Potency was 3.66 µM (active).
For O=S1(=O)N=C(Oc2ccccc2C(F)(F)F)c2ccccc21, the Potency was 6.51 µM (active).
In the case of Cc1nc(-c2ccc(S(=O)(=O)Nc3ccc(C)c(C)c3)s2)cs1, the “activity change, negative = inhibition” value is reported as 15.4%.
For CC(C)(C)c1ccc(SC2=NS(=O)(=O)c3ccccc32)cc1, the Potency was 3.26 µM (active).
Cc1cc(C)c2c(=O)cc(C3C(=O)c4ccccc4C3=O)[nH]c2c1 was tested, and the “activity change, negative = inhibition” value was -17.6%.
For O=C1NS(=O)(=O)c2cc(Br)ccc21, the “activity change, negative = inhibition” value was 1.61%.
For Cc1ccc(C)c(SC2=NS(=O)(=O)c3ccccc32)c1, the Potency was 4.11 µM (active).
Nc1cc(S(=O)(=O)N2CCN(S(=O)(=O)c3ccc4c(c3)OCCO4)CC2)ccn1 was tested, and the “activity change, negative = inhibition” value was 3.64%.
